Assay outcomes from PubChem BioAssay.
An excerpt weighted towards active compounds, which were near 13% of everything screened.
Pf growth 48h = Primary qHTS for delayed death inhibitors of the malarial parasite plastid, 48 hour incubation | P. falciparum luciferase growth in erythrocytes, 48 h | Potency, µM (series often up to 28.7 µM), for inactives: at the highest dose activity change, negative = inhibition, usual class: inhibitors | hit rate 5.9% among 310,000 | AID 504832, 2011; also: potency is read from the fitted curve at half-maximal effect
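Read-out is firefly luciferase luminescence from an integrated reporter in P. falciparum, so falling signal marks reduced parasite growth. Infected erythrocytes were at 2% hematocrit and 0.1% parasitemia (final) in Albumax-supplemented RPMI 1640.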
HCV inh = qHTS Assay for Inhibitors of Hepatitis C Virus (HCV); hit rate 3.4% among 340,000; Potency, µM (titrated, usually from 41.8 µM), without a hit: top-dose activity change, negative = inhibition, usual class: inhibitors; Huh7.5.1 HCVcc-Cre infection, luciferase reporter, 44 h; also: potency is read from the fitted curve at half-maximal effect
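After 44 h co-culture of compound, cells and HCVcc-Cre (~0.5 moi), substrate is added for 15 min at room temperature and luciferase measured over 15 sec. Cells were seeded at 1,000/well and pre-cultured 4 h.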
Pf growth 96h = Primary qHTS for delayed death inhibitors of the malarial parasite plastid, 96 hour incubation; Potency, µM (titrated, usually from 28.7 µM), without a hit: top-dose activity change, negative = inhibition, most hits filed as inhibitors; P. falciparum luciferase reporter growth, 96 h; AID 504834, 2011; hit rate 6.9% among 320,000; also: potency is read from the fitted curve at half-maximal effect
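Delayed-death screen, second-generation endpoint: infected erythrocytes, 2% hematocrit, 0.05% parasitemia final; 96 hours at 37 C, 5% CO2; luciferase detection reagent; luminescence decrease equals reduced growth.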
HCMV inh = qHTS Assay for inhibitors of the human cytomegalovirus (HCMV) | hit rate 4.5% among 410,000 | HFF cells, HCMV-luciferase reporter, 72 h; hits give low values | activity change, negative = inhibition, % at 57.5 µM; in the data active = activity change below about -60%; inconclusive = no clear call, values can overlap the other calls; inactive = above about -39%
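Cell-based, HFFs, 1000 cells/well, 16 h 37C; cpds in DMSO + HCMV-luc, MOI 1 PFU/cell; 72 h 37C; OneGlo luminescence after 5 min RT; norm. to buffer vs Salinomycin 10uM.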
Numbers without * were called inactive; ? = inconclusive; / = not tested or not shown; ! = not confirmed by another sample; [ ] = another dose, or the depositor's remark. Unless noted, calls follow the shape of the dose curve; as a rule, active = well fitted inhibition curve with a large enough effect; inconclusive = small, poorly fitted or top-dose-only effect, or another doubt; inactive = no such curve, though single readings can be large or run the other way. % is scaled to controls: 0 for no effect and ±100 for the full control effect.

SMILES	Pf growth 48h	HCV inh	Pf growth 96h	HCMV inh
CCC(=O)N1N=C(c2cccs2)CC1c1ccco1 (configuration not stated)	-13.9%	?	43.7%	-35.8
CC(=O)N1CCc2c(sc3c2c(=O)n(-c2ccccc2)c(=O)n3CC(=O)c2ccc(Cl)cc2)C1	/	/	/	-3.6
Cc1ccc(OCCCC(=O)Nc2ccc(S(N)(=O)=O)cc2)cc1	5.5%	2.0%	14.7µM*	-6.1
COc1cc2c(cc1OC)C(c1ccc(F)cc1)N(c1ccc(F)cc1)C(=O)C2 (configuration not stated)	/	/	/	14.4
CCN(CC)CC(=O)N1c2ccccc2Oc2c(c(=O)n(C)c(=O)n2C)C1c1cccc([N+](=O)[O-])c1 (configuration not stated)	5.86µM*	-6.8%	?	43.2
COc1ccc(N(CC(=O)NC(C)c2ccccc2)S(=O)(=O)c2c(C)nn(C)c2C)cc1 (configuration not stated)	/	/	/	1.0
CC1=C(C(=O)N(C(C)C)C(C)C)CC(CC(=O)NCCc2ccccn2)C(=O)N1CCCN1CCCC1=O (configuration not stated)	/	/	/	18.6
O=C(C1CCN(S(=O)(=O)c2cccs2)CC1)N1CCN(c2ccccc2O)CC1	?	-20.4%	7.38µM*	9.7
CCCNC(=O)c1ccc(N2CCC3(CC2)CC(c2cccc(Br)c2)=NO3)c(NC(=O)c2ccc(Br)cc2)c1	?	21.9%	?	13.6
Fc1ccc(-c2cc(C(F)(F)F)nc(NCc3ccccc3)n2)cc1	/	/	/	-20.2
Cc1sc2ncnc(N3CCC(C(=O)NCC(=O)Nc4ccc(F)c(F)c4)CC3)c2c1C	?	8.91µM*	?	-35.1
O=C1NC(=O)N2CCSC2(Cc2ccccc2)N1 (configuration not stated)	/	22.1%	/	-98.4*
CCOC(=O)N1CCN(Cc2nc3cc(NC(=O)c4ccccc4Cl)ccc3n2C(C)C)CC1	/	/	/	-90.0*
CCCS(=O)(=O)c1c(S(=O)(=O)CCC)c2c(N)cccn2c1C(=O)c1ccc(Br)cc1	11.7µM*	?	-24.3%	?
COc1ccccc1-c1cc(=O)c2c(O)ccc([N+](=O)[O-])c2o1	11.7µM*	22.6%	10.4µM*	47.6
COC(=O)C1C(=O)c2c([nH]c(C(=O)OC3CCCCCC3)c2C)CC1C (configuration not stated)	-36.5%	?	8.28µM*	-10.6
O=C(OCC(=O)N1CCc2ccccc21)c1c2c(nc3ccccc13)CCCCC2	4.65µM*	2.82µM*	-88.2%	?
Cc1n[nH]c(=S)n1/N=C/c1ccc(OCc2ccc(Cl)cc2)cc1	51.5%	-11.0%	48.4%	2.8
CC(=O)c1ccc(NC(=O)C2CCCN(S(=O)(=O)c3cn(C)cn3)C2)cc1 (configuration not stated)	/	/	/	-5.5
CC(C)CN(CC(C)C)S(=O)(=O)c1ccc(C(=O)Nc2sc3c(c2C(N)=O)CCN(C(C)C)C3)cc1	/	/	/	-81.9*
C/C=C(/C)C(=O)OC1c2c(ccc3ccc(=O)oc23)OC(C)(C)C1OC(=O)/C(C)=C\C (configuration not stated)	?	-49.1%	1.47µM*	-22.8
Cc1cccc(N(CC(=O)NCc2ccc3c(c2)OCO3)C(=O)CCC(=O)Nc2ccccn2)c1C	5.86µM*	-24.6%	/	29.7
O=C(NNC(=S)Nc1ccc(Cl)cc1Cl)c1cccnc1	68.8%	5.6%	?	-64.2*
Cn1c(C(=O)NCc2cccnc2)cc2sc(Cl)cc21	13.6%	-12.1%	?	-14.5
CCc1nc(CNC(=O)C2CCC(=O)N(CCc3cccc(F)c3)C2)no1 (configuration not stated)	20.4%	11.7%	?	-0.7
SMILES	Pf growth 48h	HCV inh	Pf growth 96h	HCMV inh
COc1ccc(S(=O)(=O)N2CCN(C(c3ccccc3)c3ccccc3)CC2)cc1NC(C)=O	?	3.16µM*	?	25.7
COc1ccc2c(c1)c(C(C)=O)c(C)n2-c1ccc(C(C)=O)cc1	?	8.3%	2.2%	-73.6*
Cc1cccc(C(=O)Nc2ccc3nc(SCC(=O)N4CCCC4)sc3c2)c1	/	/	/	-28.4
N#Cc1cc2c(=O)n3ccccc3nc2n(Cc2ccco2)c1=NC(=O)c1ccco1	?	10.8%	11.7µM*	-23.8
COc1ccc(-n2cccc2/C=C/[N+](=O)[O-])cc1	?	?	3.29µM*	-101.6*
CCC1Oc2ccc(C)cc2N(CC(=O)NCc2ccc(OC)cc2)C1=O (configuration not stated)	/	/	/	15.8
CCOC(=O)CNc1nc(Cl)nc(NC(C)(C)C)n1	1.8%	-10.8%	13.1µM*	-24.9
O=C(/C=C/c1ccccc1)/C=C/c1ccccc1	-24.6%	?	?	-73.1*
CCOc1ccc(NC(=O)CN(c2ccc([N+](=O)[O-])cc2)S(=O)(=O)c2ccccc2)cc1	-21.0%	?	18.1%	-16.4
COc1ccc(N(CC(=O)NCc2ccc3c(c2)OCO3)C(=O)CCC(=O)Nc2ccccn2)cc1	12.2%	-9.6%	53.9%	10.8
O=C1CN(C(=S)NC(=O)c2ccccc2[N+](=O)[O-])CCN1	5.8%	34.2%	7.38µM*	-18.3
O=C(N/N=C/C(Br)=C\c1ccccc1)c1cccs1	?	?	3.7µM*	-0.9
Cc1ccc(-c2c(C(=O)NCCc3ccc(Cl)cc3)oc(=O)c3ccccc23)cc1	/	/	/	-3.6
CC1=C(C(=O)OCC2CCCCC2)C(c2ccc(Cl)cc2Cl)CC(=O)N1 (configuration not stated)	/	/	/	12.0
O=C(CSc1nc2ncc(Cl)cc2[nH]1)c1c[nH]c2ccccc12	10.4µM*	-26.3%	1.85µM*	-13.2
COc1cc(/C=C2\SC(N)=NC2=O)ccc1OCC(=O)Nc1ccccc1C	5.86µM*	0.8%	5.22µM*	0.0
CCN1C(=O)CS/C1=N\S(=O)(=O)c1ccc(Cl)cc1	5.9%[5.75 µM]	15.7%	-11.9%	3.9
COc1ccc(NC(=O)CSCc2cnn(-c3ccccc3)c2-n2cccc2)cc1	/	/	/	5.5
COc1cccc(CNC(=O)c2cc(S(=O)(=O)N3CCCCC3)cn2C)c1	/	/	/	-1.6
Cc1cccc(C)c1NC(=O)C1(C)CSCC(=O)N1CCCn1ccnc1 (configuration not stated)	/	/	/	-18.3
Cc1c(C(=O)N(Cc2cccc(F)c2)C2CCS(=O)(=O)C2)oc2cc(Br)ccc12 (configuration not stated)	/	/	/	1.3
Cc1nn(C(=O)CCCC(=O)NCc2ccccc2)c2ccccc12	23.4%	22.4µM*	?	-21.9
CC(C)NC(=S)N=Nc1c(O)[nH]c2ccc([N+](=O)[O-])cc12	?	1.12µM*	?	?
COc1ccc(C(=O)Nc2ccc3c(c2)C(=O)c2ccccc2C3=O)cc1OC	23.7%	-9.9%	0.0%	8.8
CCOc1cccc(CN2CCCC(CCC(=O)NCc3ccccc3F)C2)c1O (configuration not stated)	?	-6.1%	1.47µM*	-6.5
SMILES	Pf growth 48h	HCV inh	Pf growth 96h	HCMV inh
COc1cc(CNCCCN2CCOCC2)ccc1OCC(=O)Nc1cccc(C(F)(F)F)c1	1.85µM*	10µM*	?	42.7
COc1ccc(NC(=O)CN2C(=O)COc3ccc(S(=O)(=O)N4CCCCC4)cc32)cc1Cl	/	/	/	24.6
CCOc1ccccc1NC(=O)CSc1ccc2nnc(CCNS(=O)(=O)c3ccccc3)n2n1	/	/	/	18.8
CCCS(=O)(=O)c1c(S(=O)(=O)CCC)c2c3ccccc3ccn2c1C(=O)OC	11.7µM*	?	44.6%	1.1
NCc1ccc(S(N)(=O)=O)cc1	?	-4.0%	3.61µM*!	-24.8
O=C(c1cnn2c1NC(c1ccc(Br)cc1)CC2C(F)(F)F)N1CCN(C23CC4CC(CC(C4)C2)C3)CC1 (configuration not stated)	3.7µM*	-5.8%	8.28µM*	108.8
